From PubChem BioAssay (EPA / NIEHS) come the findings set out here.

The target in experiment [1] is Estrogen receptor (Homo sapiens) (UniProt P03372). Briefly: OT_ERa_GFPERaERE_0120: Odyssey Thera (OT) 2-hour HeLa Transcription Induction Assay for Estrogen Receptor (AID 2283382; active means hit-call score of the fitted dose curve at least 0.9, where 1 is the maximum). The method, boiled down:
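Measures ESR1 pathway reporter gain-of-signal in HeLa cells after a 2-hour treatment, detected as fluorescent protein induction by microscopy, DMSO as baseline.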

Experiment [2] deals with Bile acid receptor (Homo sapiens) (UniProt Q96RI1). Briefly: OT_FXR_FXRSRC1_0480: Odyssey Thera (OT) 8-hour HEK293T Protein-Complementation Assay for Farnesoid X receptor/SRC-1 Co-activator (AID 2283383; active means hit-call score of the fitted dose curve at least 0.9, where 1 is the maximum). The method, boiled down:
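Co-activator recruitment to FXR was measured in living HEK293T cells, where interaction of the two fused partners restored an active fluorescent reporter. Signal gain after 8 h treatment was referenced to DMSO.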

Experiment [3] has the same target. Briefly: OT_FXR_FXRSRC1_1440: Odyssey Thera (OT) 24-hour HEK293T Protein-Complementation Assay for Farnesoid X receptor/SRC-1 Co-activator (AID 2283384; active means hit-call score of the fitted dose curve at least 0.9, where 1 is the maximum). In outline:
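Cell-based binding reporter: interaction of FXR with SRC-1 brings reporter fragments together, giving a fluorescence signal read 24 h after dosing of HEK293T cells.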

Experiment [4] concerns the target Peroxisome proliferator-activated receptor gamma (Homo sapiens) (UniProt P37231). Briefly: OT_PPARg_PPARgSRC1_0480: Odyssey Thera (OT) 8-hour Protein-Complementation Assay for Peroxisome Proliferator-activated Receptor Gamma / SRC-1 Co-activator (AID 2283387; active means hit-call score of the fitted dose curve at least 0.9, where 1 is the maximum;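 further: nuclear to cytoplasmic split Venus YFP fluorescence ratio reporting PPARg SRC-1 interaction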). The method, boiled down: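 HEK293T transiently transfected with PPARg and SRC-1 fused to Venus YFP fragments, compounds 8 h at 37C. Fixed, Draq5-stained cells imaged; nuclear/cytoplasmic 488 nm fluorescence ratio over at least 350 cells per image; gain fitted versus DMSO.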

Experiment [5] shares this target. Briefly: OT_PPARg_PPARgSRC1_1440: Odyssey Thera (OT) 24-hour Protein-Complementation Assay for Peroxisome Proliferator-activated Receptor Gamma/ SRC-1 Co-activator (AID 2283388; active means hit-call score of the fitted dose curve at least 0.9, where 1 is the maximum). The method, boiled down: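 Protein-fragment complementation between PPARg and coactivator SRC-1 was measured by fluorescence imaging in transiently transfected HEK293T cells after 24 h treatment. Signal was quantified as N/C ratio in the 488 nm channel, with DMSO as negative control.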

A short description of experiment [6]: CEETOX_H295R_11DCORT: CeeTox H295R High-throughput Steroidogenesis Assay for 11-Deoxycortisol (11DCORT) (AID 2283432). As to conditions: actives raise or lower the signal. The method, boiled down:
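H295R cells prestimulated 48 h with 10 uM forskolin, then exposed 48 h to chemical in 0.1% DMSO. 11-Deoxycortisol in medium quantified by HPLC-MS/MS after MTBE extraction; bidirectional fit versus DMSO. MTT viability read in same wells.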

Experiment [7] can be described thus: CEETOX_H295R_OHPREG: CeeTox H295R High-throughput Steroidogenesis Assay for OH-Pregnenolone (OHPREG) (AID 2283434). As to conditions: actives raise or lower the signal. The method, boiled down: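 Human adrenal H295R cells were prestimulated 48 h with 10 uM forskolin, then exposed 48 h to chemical in 0.1% DMSO. Medium 17alpha-hydroxypregnenolone was quantified by HPLC-MS/MS after MTBE extraction; bidirectional fitting versus DMSO baseline.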

Experiment [8] is described as follows: CEETOX_H295R_OHPROG: CeeTox H295R High-throughput Steroidogenesis Assay for OH-Progesterone (OHPROG) (AID 2283435). As to conditions: actives raise or lower the signal. The method, boiled down:
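Secreted 17alpha-hydroxyprogesterone is read by tandem MS from media of forskolin-primed H295R cells dosed with chemical for 48 h. Activity is fitted in both directions against DMSO baseline; cytotoxic concentrations are re-tested diluted.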

Experiment [9] is described as follows: CEETOX_H295R_CORTIC: CeeTox H295R High-throughput Steroidogenesis Assay for Corticosterone (CORTIC) (AID 2283437).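 Further: corticosterone secreted into medium quantified by mass spectrometry.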 The following applies: actives raise or lower the signal. In outline: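 H295R cells were prestimulated 48 h with 10 uM forskolin, then exposed 48 h to test chemical in 0.1% DMSO. Medium corticosterone was MTBE-extracted and quantified by HPLC-MS/MS; bidirectional fit versus DMSO baseline.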

Experiment [10] can be described thus: CEETOX_H295R_CORTISOL: CeeTox H295R High-throughput Steroidogenesis Assay for Cortisol (AID 2283438).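 Further: cortisol secreted into medium quantified by LC-MS/MS.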 The following applies: actives raise or lower the signal. The method, boiled down: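 Human adrenocortical H295R cells (passage ≤10) received test chemicals for 48 h after forskolin priming. Secreted cortisol was measured by LC-MS/MS.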
The nature of experiment [11]: CEETOX_H295R_DOC: CeeTox H295R High-throughput Steroidogenesis Assay for DOC (AID 2283439). As to conditions: actives raise or lower the signal. In outline: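 Secreted DOC was quantified from H295R media by HPLC-MS/MS after 48 h chemical exposure following 48 h forskolin (10 uM) prestimulation. Values were fitted in both directions relative to DMSO, the negative control and baseline.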

Experiment [12] can be described thus: CEETOX_H295R_ESTRADIOL: CeeTox H295R High-throughput Steroidogenesis Assay for Estradiol (AID 2283440).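 Further: estradiol secreted into medium quantified by LC-MS/MS after dansyl derivatisation.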 The following applies: actives raise or lower the signal. The method, boiled down:
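Estradiol secreted into the medium was measured by tandem mass spectrometry after liquid-liquid extraction and dansylation. Human H295R cells had been forskolin-primed (10 uM, 48 h) before a 48 h chemical exposure with 0.1% DMSO.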

Experiment [13] in a line: CEETOX_H295R_ESTRONE: CeeTox H295R High-throughput Steroidogenesis Assay for Estrone (AID 2283441).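 Further: estrone secreted into medium measured by LC-MS/MS after dansyl derivatization.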 As to conditions: actives raise or lower the signal. In outline: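 H295R cells; 48 h forskolin (10 uM) prestimulation; 48 h compound exposure, 0.1% DMSO final. Medium estrone: MTBE extraction, dansyl derivatization, HPLC-MS/MS. Bidirectional fit vs DMSO.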
Experiment [14] can be described thus: CEETOX_H295R_PROG: CeeTox H295R High-throughput Steroidogenesis Assay for Progesterone (PROG) (AID 2283442).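 On AC50: human H295R adrenal cells primed with 10 µM forskolin before dosing; progesterone secreted into medium by H295R cells measured by HPLC-MS/MS.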 As to conditions: actives raise or lower the signal. The method, boiled down: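 Steps: seed H295R cells and let them adhere overnight; prime 48 h with 10 uM forskolin; dose with compound in DMSO at 0.1% final for 48 h; extract medium steroids with MTBE; measure progesterone by LC-MS/MS. MTT viability was run in the same wells.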

Read-out in experiment [15]: Tumor necrosis factor receptor superfamily member 6 (Homo sapiens) (UniProt P25445)
Briefly: LTEA_HepaRG_FAS: Life Technologies and Expression Analysis (LTEA) Assay for Fas cell surface death receptor (FAS) using HepaRG (AID 2283447). As to conditions: mRNA level, 48 h; actives raise or lower the signal. The method, boiled down:
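Differentiated human HepaRG cells, pre-cultured 48 h, were exposed in duplicate for 48 h to 8-point half-log concentrations (top 100 uM, 0.5% DMSO) in serum-free induction medium; FAS mRNA measured by qRT-PCR, normalized to ACTB/GAPDH/POLR2A, bidirectional fit versus DMSO.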

Read-out in experiment [16]: Fatty acid synthase (Homo sapiens) (UniProt P49327)
Briefly: LTEA_HepaRG_FASN: Life Technologies and Expression Analysis (LTEA) Assay for Fatty Acid Synthase (FASN) using HepaRG (AID 2283448). The following applies: mRNA level, 48 h; actives raise or lower the signal. The method, boiled down: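 Transcript-level assay: HepaRG liver cells are treated for 48 h across an eight-point range topping at 100 uM, and FASN mRNA, normalized to three housekeeping genes, is compared with DMSO controls in both directions.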

Read-out in experiment [17]: Cyclin D2 (CCND2), CCND2 (gene 894)
Briefly: LTEA_HepaRG_CCND2: Life Technologies and Expression Analysis (LTEA) Assay for Cyclin D2 (CCND2) using HepaRG (AID 2283449).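 Further: CCND2 transcript measured by TaqMan qRT-PCR and normalised to three housekeeping genes.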 As to conditions: mRNA level, 48 h; actives raise or lower the signal. In outline:
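Differentiated human HepaRG cells were exposed for 48 h in serum-free induction medium to eight half-log concentrations topping at 100 uM (0.5% DMSO vehicle). CCND2 mRNA was quantified by TaqMan qRT-PCR, normalised to ACTB, GAPDH and POLR2A, and fitted bidirectionally against DMSO.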

Read-out in experiment [18]: Cyclin Dependent Kinase Inhibitor 1A (CDKN1A), CDKN1A (gene 1026)
Briefly: LTEA_HepaRG_CDKN1A: Life Technologies and Expression Analysis (LTEA) Assay for Cyclin Dependent Kinase Inhibitor 1A (CDKN1A) using HepaRG (AID 2283450). As to conditions: mRNA level, 48 h; actives raise or lower the signal. The method, boiled down: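 Read-out is CDKN1A mRNA by TaqMan qRT-PCR, normalized to three housekeeping genes and fitted in both directions against the DMSO baseline. Human HepaRG cells were treated 48 h with test chemicals up to 100 uM in half-log steps, 0.5% DMSO.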

Read-out in experiment [19]: Cyclin D1 (CCND1), CCND1 (gene 595)
Briefly: LTEA_HepaRG_CCND1: Life Technologies and Expression Analysis (LTEA) Assay for Cyclin D1 (CCND1) using HepaRG (AID 2283451). As to conditions: mRNA level, 48 h; actives raise or lower the signal. The method, boiled down: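 HepaRG plated 48 h, medium switched to serum-free induction medium, chemicals added in duplicate (top 100 uM, half-log steps, 0.5% DMSO) for 48 h, cells lysed, RNA measured by TaqMan qRT-PCR.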

Experiment [20] in a line: CEETOX_H295R_ANDR: CeeTox H295R High-throughput Steroidogenesis Assay for Androstenedione (ANDR) (AID 2283436). As to conditions: actives raise or lower the signal. The method, boiled down:
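H295R human adrenal cells (passages ≤10) were exposed to test chemicals for 48 h; androstenedione in medium was MTBE-extracted and quantified by HPLC-MS/MS against a 7-point standard curve. Bidirectional fitting used DMSO as baseline.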

The AC50 is the midpoint of the concentration-response curve, whichever way the signal moves.

Molecules are shown by their SMILES. Records with an inconclusive call do not appear. Active and inactive are the calls of the source. How the source made its calls, unless noted: active means hit-call score of the fitted dose curve at least 0.9, where 1 is the maximum; inactive means score below 0.9.

Sequence of Estrogen receptor (Homo sapiens) (P03372 whole entry, looked up): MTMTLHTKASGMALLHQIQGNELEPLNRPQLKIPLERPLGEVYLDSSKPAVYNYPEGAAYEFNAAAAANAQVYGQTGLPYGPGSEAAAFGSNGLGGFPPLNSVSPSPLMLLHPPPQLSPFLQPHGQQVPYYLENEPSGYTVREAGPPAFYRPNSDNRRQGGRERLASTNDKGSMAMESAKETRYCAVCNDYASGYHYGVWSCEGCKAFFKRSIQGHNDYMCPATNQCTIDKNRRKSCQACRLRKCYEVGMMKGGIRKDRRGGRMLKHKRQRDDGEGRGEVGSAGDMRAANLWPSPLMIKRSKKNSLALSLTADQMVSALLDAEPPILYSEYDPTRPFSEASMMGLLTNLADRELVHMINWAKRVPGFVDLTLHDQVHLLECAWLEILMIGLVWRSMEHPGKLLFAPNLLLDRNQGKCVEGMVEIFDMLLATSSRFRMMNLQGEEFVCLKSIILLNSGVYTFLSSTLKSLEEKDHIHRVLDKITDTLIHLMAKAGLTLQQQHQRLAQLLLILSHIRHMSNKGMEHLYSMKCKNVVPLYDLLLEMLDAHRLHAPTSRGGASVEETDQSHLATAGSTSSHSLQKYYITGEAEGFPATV
Sequence of Fatty acid synthase (Homo sapiens) (P49327 whole entry, looked up): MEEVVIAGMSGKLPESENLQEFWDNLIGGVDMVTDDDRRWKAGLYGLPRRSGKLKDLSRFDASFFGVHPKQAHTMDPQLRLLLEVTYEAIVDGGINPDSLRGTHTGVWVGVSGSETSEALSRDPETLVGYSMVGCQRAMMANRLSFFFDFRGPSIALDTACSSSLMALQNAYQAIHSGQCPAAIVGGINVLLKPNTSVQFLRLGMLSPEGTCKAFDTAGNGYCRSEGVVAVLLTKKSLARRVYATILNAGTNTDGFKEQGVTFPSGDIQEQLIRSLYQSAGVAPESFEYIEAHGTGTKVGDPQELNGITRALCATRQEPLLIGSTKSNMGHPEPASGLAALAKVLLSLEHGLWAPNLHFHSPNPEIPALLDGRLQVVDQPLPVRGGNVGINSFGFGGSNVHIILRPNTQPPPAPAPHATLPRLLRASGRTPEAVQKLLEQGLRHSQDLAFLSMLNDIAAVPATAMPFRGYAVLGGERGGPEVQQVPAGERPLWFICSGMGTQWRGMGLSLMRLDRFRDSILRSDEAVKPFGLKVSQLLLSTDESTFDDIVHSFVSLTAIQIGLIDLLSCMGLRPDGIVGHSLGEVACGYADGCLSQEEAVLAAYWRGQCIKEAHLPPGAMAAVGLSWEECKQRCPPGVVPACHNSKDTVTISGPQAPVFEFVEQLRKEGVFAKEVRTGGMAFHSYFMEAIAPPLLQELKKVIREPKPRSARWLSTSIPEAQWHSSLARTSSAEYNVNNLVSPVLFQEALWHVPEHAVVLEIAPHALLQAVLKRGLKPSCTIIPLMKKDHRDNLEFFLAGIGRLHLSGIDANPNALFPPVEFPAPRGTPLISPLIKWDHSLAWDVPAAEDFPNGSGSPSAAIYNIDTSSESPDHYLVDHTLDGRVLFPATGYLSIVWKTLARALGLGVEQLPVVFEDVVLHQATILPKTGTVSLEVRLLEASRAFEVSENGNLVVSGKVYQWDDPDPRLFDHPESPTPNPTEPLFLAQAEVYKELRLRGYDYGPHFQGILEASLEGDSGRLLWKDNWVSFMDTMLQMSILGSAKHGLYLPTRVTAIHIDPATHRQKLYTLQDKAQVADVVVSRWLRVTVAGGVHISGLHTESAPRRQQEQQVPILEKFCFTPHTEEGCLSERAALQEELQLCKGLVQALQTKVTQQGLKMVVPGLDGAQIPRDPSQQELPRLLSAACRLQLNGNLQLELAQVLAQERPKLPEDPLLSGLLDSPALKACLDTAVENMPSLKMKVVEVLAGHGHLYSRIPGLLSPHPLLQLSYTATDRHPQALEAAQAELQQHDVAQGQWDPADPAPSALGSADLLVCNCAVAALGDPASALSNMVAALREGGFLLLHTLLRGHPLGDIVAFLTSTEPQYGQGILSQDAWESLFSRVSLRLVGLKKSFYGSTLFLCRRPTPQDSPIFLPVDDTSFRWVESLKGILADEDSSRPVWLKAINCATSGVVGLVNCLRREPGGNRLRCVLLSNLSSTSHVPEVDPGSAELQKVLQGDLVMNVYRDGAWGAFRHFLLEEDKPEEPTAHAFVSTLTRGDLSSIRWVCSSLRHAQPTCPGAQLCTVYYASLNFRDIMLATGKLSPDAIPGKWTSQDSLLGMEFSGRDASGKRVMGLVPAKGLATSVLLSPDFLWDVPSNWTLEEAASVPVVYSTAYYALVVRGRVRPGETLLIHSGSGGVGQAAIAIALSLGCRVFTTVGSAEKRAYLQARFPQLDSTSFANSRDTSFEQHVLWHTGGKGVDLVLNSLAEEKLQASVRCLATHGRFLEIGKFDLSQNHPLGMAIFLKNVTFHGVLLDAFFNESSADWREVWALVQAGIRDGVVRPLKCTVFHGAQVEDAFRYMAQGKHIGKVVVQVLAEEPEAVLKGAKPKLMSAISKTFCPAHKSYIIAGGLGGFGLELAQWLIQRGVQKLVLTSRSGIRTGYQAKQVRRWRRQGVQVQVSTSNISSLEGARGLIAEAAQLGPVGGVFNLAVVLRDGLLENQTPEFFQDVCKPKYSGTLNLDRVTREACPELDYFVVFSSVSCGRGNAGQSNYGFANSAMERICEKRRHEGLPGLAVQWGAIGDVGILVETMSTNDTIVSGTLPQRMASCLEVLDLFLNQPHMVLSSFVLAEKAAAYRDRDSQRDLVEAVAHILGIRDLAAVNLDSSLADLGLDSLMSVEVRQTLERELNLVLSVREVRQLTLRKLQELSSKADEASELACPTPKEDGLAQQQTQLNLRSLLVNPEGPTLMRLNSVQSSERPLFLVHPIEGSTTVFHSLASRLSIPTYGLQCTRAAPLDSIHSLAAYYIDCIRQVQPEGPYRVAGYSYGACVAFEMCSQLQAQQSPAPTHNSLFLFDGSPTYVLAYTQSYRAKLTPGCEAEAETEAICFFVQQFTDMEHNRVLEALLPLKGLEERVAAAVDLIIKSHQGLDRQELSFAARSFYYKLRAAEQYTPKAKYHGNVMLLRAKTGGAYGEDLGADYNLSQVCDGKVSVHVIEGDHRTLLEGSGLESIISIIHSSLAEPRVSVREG
Sequence of Bile acid receptor (Homo sapiens) (Q96RI1 whole entry, looked up, the tested form may be a part): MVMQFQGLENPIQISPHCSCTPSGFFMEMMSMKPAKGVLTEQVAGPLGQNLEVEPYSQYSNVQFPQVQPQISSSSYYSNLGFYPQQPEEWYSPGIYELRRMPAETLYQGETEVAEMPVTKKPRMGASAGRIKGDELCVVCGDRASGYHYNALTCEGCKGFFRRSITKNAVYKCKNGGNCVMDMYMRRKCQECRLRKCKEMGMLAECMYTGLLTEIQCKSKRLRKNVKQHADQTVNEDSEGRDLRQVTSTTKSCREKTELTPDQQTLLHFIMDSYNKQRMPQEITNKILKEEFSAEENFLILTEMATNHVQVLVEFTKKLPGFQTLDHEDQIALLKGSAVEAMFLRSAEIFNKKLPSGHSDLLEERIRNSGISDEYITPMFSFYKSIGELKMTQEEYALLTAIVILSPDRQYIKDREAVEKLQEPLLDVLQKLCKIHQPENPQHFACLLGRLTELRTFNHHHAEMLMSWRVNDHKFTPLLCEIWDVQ
Sequence of Peroxisome proliferator-activated receptor gamma (Homo sapiens) (P37231 whole entry, looked up, the tested form may be a part): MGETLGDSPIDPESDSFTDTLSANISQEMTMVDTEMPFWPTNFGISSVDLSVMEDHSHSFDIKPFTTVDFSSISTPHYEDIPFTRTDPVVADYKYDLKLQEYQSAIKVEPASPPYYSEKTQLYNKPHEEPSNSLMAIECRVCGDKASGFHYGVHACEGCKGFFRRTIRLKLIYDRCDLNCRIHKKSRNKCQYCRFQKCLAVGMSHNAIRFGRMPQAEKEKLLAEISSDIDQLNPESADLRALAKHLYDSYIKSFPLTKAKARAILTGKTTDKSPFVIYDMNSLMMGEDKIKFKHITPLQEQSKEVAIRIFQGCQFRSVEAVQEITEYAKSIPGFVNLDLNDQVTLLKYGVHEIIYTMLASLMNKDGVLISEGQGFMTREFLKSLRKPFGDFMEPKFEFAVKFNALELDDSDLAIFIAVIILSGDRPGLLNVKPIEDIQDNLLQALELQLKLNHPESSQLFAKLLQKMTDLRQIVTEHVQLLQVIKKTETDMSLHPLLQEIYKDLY

`CC(C)N(C(=O)COc1nnc(C(F)(F)F)s1)c1ccc(F)cc1`: the result in experiment [1], in [2], in [3], in [4], in experiment [5] and in experiment [6] was inactive. Moreover, the compound was called inactive in [7], in experiment [8], in experiment [9], in experiment [10], in experiment [11] and in experiment [12]. The compound was classed as inactive in experiment [13], in experiment [14], in experiment [15], in experiment [16], in [17] and in experiment [18]. Moreover, the compound was called inactive in experiment [19].
For the compound `CNC(=O)Oc1cccc(N=CN(C)C)c1`, the result in [1], in [2], in experiment [4], in [5], in experiment [7] and in experiment [8] was inactive. Also, the outcome in experiment [12], in [13], in experiment [15], in experiment [16], in experiment [17] and in experiment [18] was inactive. Further, in experiment [19], the result was inactive. The half-maximal activity concentration (AC50) in experiment [14] is 35.9 µM (active).
Turning to `C[C@H]1[C@H](c2ccc(Cl)cc2)SC(=O)N1C(=O)NC1CCCCC1`, the compound was classed as inactive in experiment [1], in experiment [4], in experiment [5], in experiment [6], in experiment [7] and in experiment [8]. The result in [20], in experiment [9], in [10], in [11], in experiment [12] and in experiment [13] was inactive. For the same compound, the result in experiment [14], in [16] and in experiment [19] was inactive. Besides, the half-maximal activity concentration (AC50) is 90.5 µM (active) in [15] and 71.6 µM (active) in [18].
With `OCCOc1ccccc1`, the result in [1], in [2], in experiment [3], in experiment [4], in experiment [5] and in experiment [15] was inactive. Moreover, the outcome in [16], in experiment [17], in [18] and in [19] was inactive.
`CCc1ccc(C(=O)NN(C(=O)c2cc(C)cc(C)c2)C(C)(C)C)cc1`: the call in experiment [1], in [2], in [4], in experiment [5], in experiment [6] and in [7] was inactive. In addition, the outcome in experiment [8], in experiment [9], in experiment [10], in [11], in experiment [12] and in experiment [13] was inactive. Besides, the call in experiment [14], in experiment [15], in [16], in experiment [17], in experiment [18] and in experiment [19] was inactive. Further, the AC50 in [3] is 10.6 µM (active).
